# Results taken from PubChem BioAssay.
# Calls of active or inactive are those of the source. Unless noted, no rule for the calls is given here.
# Experiments:
# [1] = compound effects on lung adenocarcinoma cell viability – A549, calcein-AM fluorescence, 48 h, basal, profiling panel (AID 1162); conditions: higher = more signal; also: test concentration not given here
# [2] = compound effects on differentiated 3T3-L1 adipocyte viability – cell-based, 3T3-L1 adipocytes, calcein-AM fluorescence, 48 h, basal, profiling panel (AID 1163); conditions: 3T3-L1 adipocytes viability, higher = more signal; also: test concentration not given here
# [3] = compound effects on hepatocellular carcinoma cell viability – HepG2, calcein-AM fluorescence, 48 h, basal, profiling panel (AID 1164); conditions: higher = more signal; also: test concentration not given here
# [4] = compound effects on multiple myeloma cell viability – MM1S, calcein-AM fluorescence, 48 h, basal, profiling panel (AID 1165); conditions: higher = more signal; also: test concentration not given here
# [5] = calcein-AM signal in unstimulated myeloma cells – cell-based, calcein-AM fluorescence, 48 h, PK04 Diversity Set, profiling panel (AID 1166); conditions: RPMI8226 myeloma viability, higher = more signal;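 also: cells grown under basal conditions without added stimulus; test concentration not given here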
# [6] = JC-1 mitochondrial signal, unstimulated HepG2 cells – cell-based, JC-1 fluorescence, 24 h, 100 nL compound, profiling panel (AID 1167); conditions: HepG2 mitochondrial potential, higher = more signal; also: test concentration not given here
# [7] = JC-1 mitochondrial signal, unstimulated adipocytes – cell-based, JC-1 fluorescence, 3T3-L1 adipocytes, 24 h, 100 nL compound, profiling panel (AID 1168); conditions: JC-1 mitochondrial fluorescence, higher = more signal, called active from +8 up or from −8 down; also: test concentration not given here
# [8] = JC-1 mitochondrial signal, unstimulated myeloma cells – cell-based, JC-1 fluorescence, RPMI8226, 24 h, 100 nL compound, profiling panel (AID 1169); conditions: JC-1 mitochondrial potential fluorescence, higher = more signal; also: test concentration not given here
# [9] = JC-1 mitochondrial signal, unstimulated MM1S myeloma – cell-based, JC-1 fluorescence, 24 h, 100 nL compound, profiling panel (AID 1170); conditions: MM1S mitochondrial potential, higher = more signal; also: test concentration not given here
# [10] = resazurin metabolic signal in A549 cells – cell-based, resazurin fluorescence, 24 h, PK04 Diversity Set, profiling panel (AID 1171); conditions: A549 viability, higher = more signal, called active from +8 up or from −8 down; also: test concentration not given here
# [11] = resazurin metabolic signal in HepG2 cells – cell-based, resazurin fluorescence, 24 h, PK04 Diversity Set, profiling panel (AID 1172); conditions: HepG2 viability, higher = more signal; also: test concentration not given here
# [12] = budding yeast growth changes without added modifier – OD600, strain BY4716, 24 h, basal condition, primary screen (AID 1173); conditions: S. cerevisiae BY4716 growth, OD600, 24 h; higher = more signal, called active from +8 up or from −8 down
# [13] = viability profiling in MM1S myeloma cells – cell-based, resazurin fluorescence, basal, 24 h, PK04 Diversity Set, profiling panel (AID 1174); conditions: higher = more signal, called active from +8 up or from −8 down; also: test concentration not given here
# [14] = biological target: Dihydroorotate dehydrogenase (quinone), mitochondrial (Plasmodium falciparum (isolate 3D7)) (UniProt Q08210); assay: inhibition of P. falciparum DHODH – biochemical, C-terminal His tag, absorbance 600 nm, primary screen (AID 1175); conditions: PfDHODH enzyme, DCIP absorbance 600 nm; higher = more signal, called active from +8 up or from −8 down;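 also: recombinant parasite enzyme with a five histidine tag at its C terminus; test concentration not given here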
# [15] = inhibition of PAO1 biofilm formation – strain PAO1, LB-PBS medium, absorbance 600 nm, primary screen (AID 1176); also: test concentration not given here; conditions: P. aeruginosa PAO1 growth/biofilm, A600, 12 h; higher = more signal
# [16] = growth modulation of vineyard yeast isolate – strain RM11-1a, OD600, basal, 24 h, primary screen (AID 1177);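 also: cultures grown under basal conditions with no added stressor; test concentration not given here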; conditions: S. cerevisiae RM11-1a growth, OD600, 24 h; higher = more signal, called active from +8 up or from −8 down
# [17] = growth of efflux-deficient E. coli DRC39 – strain DRC39, OD650, 24 h, E. coli filamentation inducers, primary screen (AID 1178);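 also: growth measured as culture turbidity by optical density at 650 nm; test concentration not given here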; conditions: E. coli DRC39 acrAB, higher = more signal, called active from +8 up or from −8 down
# [18] = growth of efflux-deficient E. coli DRC39 – strain DRC39, OD650, 48 h, E. coli filamentation inducers, primary screen (AID 1179);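 also: screen aims at cell division blockers that make cells filament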; conditions: E. coli DRC39 delta-acrAB growth, higher = more signal, called active from +8 up or from −8 down
# [19] = viability profiling in RPMI8226 myeloma cells – cell-based, resazurin fluorescence, basal, 24 h, PK04 Diversity Set, profiling panel (AID 1180); conditions: higher = more signal;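 also: RPMI8826 multiple myeloma cell line at 5000 cells per well; test concentration not given here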
# [20] = biological target: E3 ubiquitin-protein ligase XIAP (Homo sapiens) (UniProt P98170); assay: small molecules binding XIAP protein – biophysical, small-molecule microarray, fluorescence 635 nm, primary screen (AID 1181); conditions: higher = more signal;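 also: score merges 667 nm emission and signal to noise over triplicate slides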
# Sequence of E3 ubiquitin-protein ligase XIAP (Homo sapiens) (P98170 whole entry, looked up): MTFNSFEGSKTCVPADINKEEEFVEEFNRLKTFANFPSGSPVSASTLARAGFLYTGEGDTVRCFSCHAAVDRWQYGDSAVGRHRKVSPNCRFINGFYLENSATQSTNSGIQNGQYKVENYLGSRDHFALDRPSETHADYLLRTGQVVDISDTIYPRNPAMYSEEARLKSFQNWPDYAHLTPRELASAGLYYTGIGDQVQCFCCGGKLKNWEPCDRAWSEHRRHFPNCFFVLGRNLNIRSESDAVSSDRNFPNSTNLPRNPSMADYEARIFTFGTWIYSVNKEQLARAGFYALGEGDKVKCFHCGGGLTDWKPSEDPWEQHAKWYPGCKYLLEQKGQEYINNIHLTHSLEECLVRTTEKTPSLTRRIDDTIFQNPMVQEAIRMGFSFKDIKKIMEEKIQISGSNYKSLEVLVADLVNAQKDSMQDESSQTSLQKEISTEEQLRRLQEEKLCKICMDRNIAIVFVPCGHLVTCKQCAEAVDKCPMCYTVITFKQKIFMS
# Sequence of Dihydroorotate dehydrogenase (quinone), mitochondrial (Plasmodium falciparum (isolate 3D7)) (Q08210 whole entry, looked up): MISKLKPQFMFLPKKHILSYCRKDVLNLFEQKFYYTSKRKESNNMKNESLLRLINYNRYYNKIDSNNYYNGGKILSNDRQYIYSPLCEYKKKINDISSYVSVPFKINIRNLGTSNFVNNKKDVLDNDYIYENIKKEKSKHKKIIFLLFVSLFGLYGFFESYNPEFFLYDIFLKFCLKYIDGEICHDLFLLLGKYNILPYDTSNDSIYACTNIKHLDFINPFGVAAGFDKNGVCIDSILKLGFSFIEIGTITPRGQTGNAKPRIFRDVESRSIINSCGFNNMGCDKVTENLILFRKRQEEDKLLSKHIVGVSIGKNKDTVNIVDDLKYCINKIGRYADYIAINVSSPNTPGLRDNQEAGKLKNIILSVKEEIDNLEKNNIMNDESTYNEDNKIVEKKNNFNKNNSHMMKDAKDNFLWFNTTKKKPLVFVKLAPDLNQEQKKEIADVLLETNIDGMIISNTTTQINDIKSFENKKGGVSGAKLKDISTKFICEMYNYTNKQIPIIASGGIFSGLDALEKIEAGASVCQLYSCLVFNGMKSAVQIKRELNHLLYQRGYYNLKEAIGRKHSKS
SMILES,z-score [1],z-score [2],z-score [3],z-score [4],z-score [5],z-score [6],z-score [7],z-score [8],z-score [9],z-score [10],z-score [11],z-score [12],z-score [13],composite z-score [14],z-score [15],z-score [16],z-score [17],z-score [18],z-score [19],composite z-score [20]
CC(C)c1ccc(NN2C(C(O)C3=C[C@H]4C[C@@H](C3)C4(C)C)C=CC3C(=O)N(c4ccccc4)C(=O)C32)cc1 (stereo not given in full),0.0464,-0.395,0.165,-1.16,-1.04,-2.56,-0.401 (inactive),-0.366,0.758,-0.186 (inactive),-1.11,-1.8 (inactive),0.32 (inactive),0.0752 (inactive),0.863 (inactive),0.786 (inactive),-0.326 (inactive),-0.629 (inactive),0.319,0.339
COc1ccc(CCNC(=O)[C@@]2(C)c3ccccc3C(=O)N(Cc3ccc(OC(F)(F)F)cc3)[C@H]2c2ccc(CO)cc2)cc1,0.109,0.965,-0.0665,-2.23,-2.3,2.56,0.434 (inactive),-0.114,0.0946,2.43 (inactive),1.4,-0.553 (inactive),0.979 (inactive),-0.0074 (inactive),1.05 (inactive),0.362 (inactive),0.0466 (inactive),-0.657 (inactive),1.3,-0.031
COc1cc(Cc2cc3c(c(-c4ccccc4)n2)[Si](C(C)C)(C(C)C)OC3)cc(OC)c1OC,0.24,0.609,-0.305,-0.537,-0.189,-0.591,0.323 (inactive),0.138,0.382,0.534 (inactive),0.233,0.299 (inactive),1.03 (inactive),0.021 (inactive),-0.133 (inactive),-0.776 (inactive),1.13 (inactive),0.405 (inactive),0.542,-0.305
C=C(C(=O)CC[C@H](OC(=O)c1ccccc1-c1ccccc1C(=O)O)c1ccc(OCCO)cc1)C(C)C,-0.535,0.484,-0.659,-1.43,-1.48,0.17,0.447 (inactive),0.0683,-0.0663,0.393 (inactive),0.0716,-1.02 (inactive),-0.22 (inactive),-0.311 (inactive),0.509 (inactive),-0.711 (inactive),-0.0716 (inactive),-0.698 (inactive),0,0.125
C=CCNC(=O)[C@@H]1[C@H]2C(=O)O[C@H](c3ccccc3)[C@H](c3ccccc3)N2[C@H](c2ccc(OCCO)cc2)[C@@]12C(=O)Nc1ccc(C#CC3=CCCCC3)cc12,-1.25,0.73,-1.18,-2.12,-2.66,-1.11,-0.194 (inactive),-1.19,-1.24,-1.49 (inactive),-0.411,0.899 (inactive),-2.16 (inactive),0.106 (inactive),2.29 (inactive),2.01 (inactive),-0.972 (inactive),-0.563 (inactive),-2.96,-0.178
O=C1OCC=C[C@H]2OC34C=CCN(Cn5nnc6ccccc65)C(=O)[C@H]3N(CCO)C(=O)[C@@H]4[C@@H]12 (stereo not given in full),0.0757,-0.529,0.344,0.897,0.209,-1.15,0.765 (inactive),-0.462,-0.187,-0.822 (inactive),-0.779,0.818 (inactive),-0.176 (inactive),-0.642 (inactive),-0.332 (inactive),-0.581 (inactive),0.0034 (inactive),-0.0669 (inactive),-0.256,-0.0749
[N-]=[N+]=NCc1ccccc1[C@H]1OC(c2ccc(OCCCO)cc2)=N[C@@]1(Cc1ccccc1N=[N+]=[N-])C(N)=O,-0.0372,-0.117,-0.18,-1.84,-1.76,-0.255,0.199 (inactive),-1.06,-0.928,0.85 (inactive),0.794,-2.02 (inactive),0.393 (inactive),-0.0773 (inactive),-0.0963 (inactive),0.77 (inactive),0.0162 (inactive),0.394 (inactive),-0.103,-0.0773
CN(C)CCCCCCNC(=O)[C@@H]1C[C@@H]2C(=O)N[C@@H](CCCC[N+](C)(C)C)C(=O)N2[C@@H]1c1cccc(OCCO)c1,-0.188,-0.015,0.413,0.232,0.799,1.37,-0.225 (inactive),-0.567,0.0992,-0.646 (inactive),0.473,-0.834 (inactive),0.349 (inactive),-2.9 (inactive),0.0472 (inactive),-1.75 (inactive),1.03 (inactive),1.62 (inactive),-0.0472,0.141
COC(=O)C(CC#Cc1ccc2c(c1)[C@]1(C(=O)N2)[C@H](c2ccc(OCCO)cc2)N2[C@H](c3ccccc3)[C@H](c3ccccc3)OC(=O)[C@H]2[C@@H]1C(N)=O)C(=O)OC,-0.729,0.251,-0.188,-2.2,-1.68,-0.68,0.81 (inactive),-1.12,-0.927,-0.0032 (inactive),-0.156,1.17 (inactive),-0.551 (inactive),-1.24 (inactive),2.88 (inactive),2.32 (inactive),0.448 (inactive),0.287 (inactive),-1.43,0.13
